# Assay outcomes (PubChem)
# This is a sample that favours compounds with a hit; in the whole collection about 2.3% have one here.
# ANO1 block = blocks the mouse calcium-activated chloride channel TMEM16A; Q8BHY3; HEK293 TMEM16A/YFP iodide influx fluorescence, ionomycin; normalized B-score (activity score, 25-100; higher = stronger inhibition) at 10 µM; 1.2% of 310,000 active; AID 588511;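 active = ratio plate-corrected score three or more library SD toward inhibition, starting fluorescence score within five deviations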;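 note: score derived from kinetic fluorescence span divided by baseline fluorescence per well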
# CHT PAM = allosteric activators of human choline transporter CHT. Q9GZV3. CHT-expressing cells, membrane potential dye, choline EC20; stronger effect = higher value; LV-AA mutant CHT in HEK293 cells. B-score at 10 µM. 0.49% of 310,000 active;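 active = initial fluorescence not abnormally high and integrated response B-score, plate-corrected, over 3 SD above library mean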
# ANO1 activ = activates or potentiates the mouse TMEM16A chloride channel | HEK293 TMEM16A/YFP-H148Q/I152L, iodide quench fluorescence; stronger effect = lower value | B-score at 10 µM | 0.3% of 340,000 active | AID 623877;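 active = fluorescence-ratio B-score plate-corrected deviation score at least 3 library SD below zero, with starting fluorescence score within 5 deviations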;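 note: channel opened by trigger with iodide after compound preincubation; score built on the fluorescence ratio of max minus min over baseline; more negative score means more quench and so TMEM16A activation or potentiation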
# CHT block = human CHT choline transport inhibition | Q9GZV3 | CHT-expressing cells, membrane potential dye, choline response; stronger effect = lower value | B-score at 10 µM | 0.86% of 310,000 active;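 active = B-score over 3 SD under the library average, and starting fluorescence ratio not unusually high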;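 note: choline stimulus applied at its EC90 after an EC20 pre-addition; B-score computed on integrated fluorescence ratio after choline addition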
# CHT inh conf = human CHT inhibition, confirmatory screen | shares compounds with CHT block | CHT-expressing cells, choline membrane potential dye; LV-to-AA substituted CHT, HEK293 cells | CHT activity remaining % of control (stronger effect = lower value), % at 10 µM | 70% of 2,400 active | AID 493221;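 active = choline transporter activity left, mean of duplicates at 10 µM, below buffer-only control mean minus 3 SD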;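 note: depolarization triggered by choline at its EC90 following an EC20 pre-addition; 0% = hemicholinium-3 full block and 100% = buffer-only control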
# HEK293 CHT ctr = activity in parental HEK293 cells lacking CHT; 4% of 2,400 active; membrane potential ratio readout (active if shifted either direction beyond buffer ±3SD; no single direction) at 10 µM; membrane potential dye, choline response; active = decrease or increase beyond buffer ±3SD; shares compounds with CHT block;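 note: parental cells lack the transporter so any hit is non-specific; ratio is peak minus trough fluorescence over baseline after EC90 choline challenge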
# Starred values were filed as active, the others as inactive; i = inactive; . = not tested or not shown.
SMILES,ANO1 block,CHT PAM,ANO1 activ,CHT block,CHT inh conf,HEK293 CHT ctr
COc1ccccc1CNC(=O)COC(=O)c1cc(=O)c2ccccc2o1,.,.,i,.,.,.
CCCC(=O)Oc1ccc(N(C(=O)CCC)S(=O)(=O)c2cccs2)cc1,i,i,i,-5.7*,i,i
CC(C)c1nc(SCC(=O)Nc2ccc([N+](=O)[O-])cc2Br)n[nH]1,i,i,i,-5.8*,i,i
O=C(Nc1cc(S(=O)(=O)Nc2ccccc2Cl)ccc1O)c1ccc(F)cc1F,.,.,i,.,.,.
O=C(CSc1ccccc1)NCC1(N2CCCCC2)CCCCC1,i,i,i,i,.,.
O=C(CN1CCN(Cc2ccccc2)C1=O)NCc1ccc(Cl)cc1,i,i,i,i,.,.
CC1CCC(C(=O)c2c(O)c3ccccc3oc2=O)CC1 (configuration not stated),i,i,i,-11*,.,.
Nc1nc(Cl)nc2c1ncn2[C@@H]1O[C@H](CO)[C@@H](O)[C@H]1O,i,i,i,-5.8*,39%*,i
CCn1c(COc2ccc(OC)cc2)nc2ccccc21,i,i,i,-5.2*,i,i
Cc1ccc(S(=O)(=O)CCC(=O)OCC(=O)NCC(=O)Nc2c(C)cc(C)cc2C)cc1,i,i,i,i,.,.
COc1ccccc1NC(=O)COc1ccc(/C=N/NC(=O)CSCc2cc(C)cc(C)c2)cc1,i,i,i,i,.,.
CC1(C(=O)N2CCC(CC3CC(c4ccc(Cl)cc4)=NO3)(C(=O)NCC3CCCCC3)CC2)CC1 (configuration not stated),i,i,i,-5.2*,71%*,i
CCOC(=O)c1c(N)ssc1=S,i,i,i,-11*,17%*,i
Cc1nnc(SCc2ccccc2)[nH]c1=O,i,i,i,i,.,.
O=C(c1ncn(Cc2ccccc2)c1C(=O)N1CCc2ccccc2C1)N1CCc2ccccc2C1,.,.,i,.,.,.
Oc1c(Br)cc(Br)c(/C=N/n2c(-c3ccccc3)n[nH]c2=S)c1Br,100*,i,i,-6.8*,48%*,i
OC(CNCC#Cc1ccccc1)c1ccccc1 (configuration not stated),i,i,i,-6.8*,52%*,i
COc1ccc(C(=O)c2ccc(N(C)C)cc2)c(OC)c1,i,i,i,i,.,.
O=C(NCCCN1CCCC1)c1ccc2c(c1)N(Cc1ccccc1)CCS2,i,i,i,-5.4*,36%*,4*
Cc1ccc(C)c(NC(=O)CCc2nnc3ccc(N4CCCC4)nn23)c1,i,i,i,i,.,.
CSc1ccc(CCNC(=O)CCc2nnc3ccc(N4CCCC4)nn23)cc1,i,i,i,-5.3*,i,i
COc1ccccc1C(=O)OCC(=O)Nc1ccccc1OC(F)F,i,i,i,-7.8*,i,i
COc1ccc(-c2nc(-c3cccs3)c(-c3cccs3)[nH]2)cc1O,i,i,i,-7.2*,70%*,i
CCOC(=O)c1c(NC(=O)CSc2nnc(-c3ccco3)o2)sc(C)c1C,i,i,i,i,.,.
Cn1nc(C(=O)NCCCN2CCCCC2)c2c1-c1ccccc1SC2,i,i,i,-5.5*,37%*,i
SMILES,ANO1 block,CHT PAM,ANO1 activ,CHT block,CHT inh conf,HEK293 CHT ctr
Nc1ncnc2c1ncn2[C@@H]1O[C@H](CNCC#Cc2ccccc2)[C@@H](O)[C@H]1O,.,.,i,.,.,.
Cc1ccc(C(CC(=O)O)NC(=O)CCNC(=O)c2ccco2)cc1 (configuration not stated),.,.,i,.,.,.
O=c1c(-c2ccccc2)c[nH]n1-c1cccc([N+](=O)[O-])c1,i,i,i,-6.2*,45%*,i
CC(C)(C)C(=O)Nc1ccccc1C(=O)NCCC(=O)Nc1ccccc1,i,i,i,i,.,.
COc1ccc(Nc2nc(NCC3CCCO3)c3ccccc3n2)c(OC)c1 (configuration not stated),i,i,i,i,.,.
O=C(COC(=O)c1ccc2ncsc2c1)Nc1ccccc1Br,.,.,i,.,.,.
CN1CCc2c(sc3c2C(=O)NC(c2cccs2)N3)C1 (configuration not stated),i,i,i,i,.,.
CCc1nnc(NS(=O)(=O)c2ccc(NC(=O)COc3ccc4ccccc4c3)cc2)s1,i,i,i,-5.8*,i,i
O=C1/C(=C\c2cccc([N+](=O)[O-])c2O)SC(=S)N1Cc1ccccc1,100*,i,i,-8.4*,.,.
Cc1ccc(NC(=O)CN2C(=O)NC3(CCCCC3)C2=O)cc1S(=O)(=O)N1CCOCC1,.,.,i,.,.,.
CSCCC(NS(=O)(=O)c1ccccc1)C(=O)Nc1nccs1 (configuration not stated),.,.,i,.,.,.
COc1ccc(Br)cc1C(=O)NC(=S)Nc1ccc(Cl)c(C(=O)O)c1,i,i,i,i,58%*,i
O=C(NCc1ccccn1)c1coc(=O)c(Br)c1,100*,i,i,i,.,.
Cc1ccc(S(=O)(=O)Oc2ccccc2/C=C2\SC(=O)NC2=O)cc1,i,i,i,-5.6*,49%*,i
CN1CCN(Cc2ccc(Sc3ccc(Cl)cc3)c([N+](=O)[O-])c2)CC1,i,i,i,-5.1*,61%*,i
Cc1ccc(S(=O)(=O)N2CCC(C(=O)C3C(=O)CC(C)(C)CC3=O)CC2)cc1,i,i,i,-6.4*,i,i
COc1ccccc1CNC(=O)COC(=O)CSc1ccc(Cl)cc1,i,i,i,i,.,.
CC(C(=O)Nc1ccccc1)c1ccc(-c2ccccc2)c(F)c1 (configuration not stated),100*,i,i,i,.,.
CCOC(=O)c1[nH]ncc1CN1CCCC(C(=O)c2ccc(C(C)(C)C)cc2)C1 (configuration not stated),i,i,i,-8.8*,i,i
CCn1c(-c2ccccc2Cl)nn(CC(=O)Nc2ccc(OC)cc2)c1=S,i,i,i,i,.,.
Cc1ccc(S(=O)(=O)N2CCC(C(=O)OCC(=O)NCCc3ccccc3)CC2)cc1C,i,i,i,i,.,.
Cc1nc(N)nc(N(C)c2ccccc2)c1Br,.,.,i,.,.,.
C/C(=C\C(=O)c1ccc(Br)cc1)NCc1ccccc1,i,i,i,i,.,.
CCc1ccc(OCC(=O)N2CCN(c3ccccc3F)CC2)cc1,i,i,i,-5.5*,i,i
CN(Cc1ccccc1)c1nc(N)nc(Cl)c1C=O,i,i,i,-5.5*,33%*,i
CCN1CCCC1CNC(=O)c1cc2c(C)nc3ccccc3c2o1 (configuration not stated),i,i,i,i,.,.
O=C1c2ccccc2C(=O)N1CCCCSc1nnc2c(Cl)cc(Cl)cn12,i,i,i,-5.4*,i,i
COc1ccc(NC(=O)c2cc(S(=O)(=O)N3CCOCC3)ccc2C)cc1S(=O)(=O)N1CCOCC1,.,.,i,.,.,.
